These molecules were tested on Vero E6 infected with SARS-CoV-2 (assay: inhibition of SARS-CoV-2 cytopathic effect; higher = more antiviral protection, active = above 15). Settings: 1 nM; 48 h.

Q: How did the “inhibition of SARS-CoV-2 cytopathic effect” value (shortened to “inhibition”) turn out when `O=C(O)C(F)(F)C(F)(F)C(F)(F)C(F)(F)C(F)(F)C(F)(F)C(F)(F)F` [ammonium-perfluorocaprylate] was run?
A: The value was 2.29% (inactive).

Q: `Fc1ccc2c(CCNCc3cccc(OCC(F)(F)C(F)F)c3)c[nH]c2c1` [idalopirdine] was tested. Which “inhibition” value did it give?
A: Its value is 2.26% (inactive).

Q: For `C=CC[C@]1(O)CC[C@H]2[C@@H]3CCC4=CCCC[C@@H]4[C@H]3CC[C@@]21C` [allylestrenol], which “inhibition” value is on record?
A: The value was -1.01% (inactive).

Q: For `CSc1ccc(OCc2ncc([N+](=O)[O-])n2C)cc1` [fexinidazole], which “inhibition” value is on record?
A: The value was -1.82% (inactive).

Q: Which “inhibition” value does the source give for `c1cc(OCCN2CCCCC2)cc(-c2n[nH]c3ccc(-c4nnc[nH]4)cc23)c1` here?
A: Its value is -0.48% (inactive).

Q: How did the “inhibition” value turn out when `CCCC(=O)C1(c2ccccc2)CCN(C(=O)[C@@H](Cc2ccc(OC)cc2)NC(=O)[C@@H](N)Cc2cncn2C)CC1` was run?
A: The value was 0.65% (inactive).

Q: `COc1ccc2c(c1)c(CC(=O)N1CCOCC1)c(C)n2C(=O)c1ccc(Cl)cc1` was tested. Which “inhibition” value did it give?
A: The value was 0.39% (inactive).

Q: With `N#CC(Cc1ccc(O)cc1)c1ccc(O)cc1` (centres undefined) [diarylpropionitrile] as the molecule, how does the “inhibition” value read?
A: Its value is -1.07% (inactive).

Q: For `OC[C@H]1O[C@H](O[C@H]2O[C@H](CO)[C@@H](O)[C@H](O)[C@H]2O)[C@H](O)[C@@H](O)[C@@H]1O` [cabaletta], which “inhibition” value is on record?
A: The value was 1.34% (inactive).
